# STAT3 SMM: STAT3 (human) binding. P40763. Small molecule microarray, His-STAT3 binding, anti-His fluorescence. calls only. 0.2% of 17,000 active. AID 624138;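 active = compounds whose four printed spots each show fluorescence over background unusually high for their array block, chance value under 7%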
# NFkB SMM: binders of human NF-kappa-B p105; P19838; Small molecule microarray, anti-His fluorescence binding; calls only; 1.3% of 17,000 active; AID 624139;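 active = spot fluorescence over background significantly raised, with a chance value under 7% in all four replicate spots of the compound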;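 also: probe protein is his-tagged human p50 processed subunit at 1 µg/ml; raw spot fluorescence signals with no normalization applied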
# Myc binder: c-Myc (human) binding; P01106; small molecule microarray, His-c-Myc binding, anti-His fluorescence; calls only; 1.5% of 17,000 active; AID 624141;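 active = spot fluorescence over background with P-value below 7% in all four replicate spots, showing protein binding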;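 also: score is binary with 100 for all four spots passing and 0 otherwise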
# p53 mut binder: binders of human mutant p53; small molecule microarray binding, anti-GST fluorescence; calls only; 0.4% of 17,000 active;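 active = compounds whose four printed spots each glow above background more than chance allows, each with a p-value under 7%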
# Numbers without * were called inactive; i = inactive; + = active, no number. Compounds with a hit are over-represented: about 2.4% of the library has one in this group of screens.
SMILES,STAT3 SMM,NFkB SMM,Myc binder,p53 mut binder
CN1CC(C(=O)N[C@]2(C)O[C@@]3(O)[C@@H]4CCCN4C(=O)[C@H](Cc4ccccc4)N3C2=O)C=C2c3cccc4[nH]cc(c34)C[C@H]21 (stereo partly drawn),i,+,+,i
CC[C@@H](CO)NC(=O)[C@@H]1C=C2c3cccc4c3c(cn4C)C[C@H]2N(C)C1,i,i,+,i
CCOC(=O)[C@@H]1[C@@H]2NC(=O)N(C)[C@@]1(COCc1ccc(OC)cc1)Oc1ccccc12,i,i,i,i
CO/C1=C/C(C)=C/[C@@H](C)[C@@H](O)[C@@H](C)C/C(C)=C/C=C\[C@H](OC)[C@@H]([C@@H](C)[C@@H](O)[C@H](C)[C@@]2(O)C[C@@H](O)[C@H](C)[C@@H](C(C)C)O2)OC1=O,i,i,i,i

# Source: PubChem (Broad Institute)
